Measured values published in PubChem BioAssay (NCI).
Compounds without any hit were thinned out: in the full panel of roughly 83,000, 20% have a hit.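 Each cell line was grown in a 96-well plate and treated with one concentration of compound for 48 hours. Values below 10 were considered active.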 Values without a mark were called inactive. Calls of active or inactive are those of the source.

Experiments:
Experiment in all cases: NCI-60 one-dose screen, 48 h (100 = growth as untreated, 0 = no growth, -100 = all killed)
Conditions in all cases: 10 µM unless noted
NCI-H23 lung = system: NCI-H23 lung
NCI-H226 lung = system: NCI-H226 lung
NCI-H322M lung = system: NCI-H322M lung
HOP-62 NSCLC = system: HOP-62 NSCLC
NCI-H460 lung = system: NCI-H460 lung
HOP-92 NSCLC = system: HOP-92 NSCLC
NCI-H522 lung = system: NCI-H522 lung
A549/ATCC NSCLC = system: A549/ATCC NSCLC
786-0 renal = system: 786-0 renal
COLO 205 colon = system: COLO 205 colon
DU-145 prostate = system: DU-145 prostate
K-562 leukemia = system: K-562 leukemia
MALME-3M melanoma = system: MALME-3M melanoma
MDA-MB-231 breast = system: MDA-MB-231 breast
RXF 393 renal = system: RXF 393 renal
SF-268 CNS = system: SF-268 CNS
SF-295 CNS = system: SF-295 CNS
SF-539 CNS = system: SF-539 CNS
UACC-257 melanoma = system: UACC-257 melanoma
M14 melanoma = system: M14 melanoma

Compound | growth (NCI-H23 lung) | growth (NCI-H226 lung) | growth (NCI-H322M lung) | growth (HOP-62 NSCLC) | growth (NCI-H460 lung) | growth (HOP-92 NSCLC) | growth (NCI-H522 lung) | growth (A549/ATCC NSCLC) | growth (786-0 renal) | growth (COLO 205 colon) | growth (DU-145 prostate) | growth (K-562 leukemia) | growth (MALME-3M melanoma) | growth (MDA-MB-231 breast) | growth (RXF 393 renal) | growth (SF-268 CNS) | growth (SF-295 CNS) | growth (SF-539 CNS) | growth (UACC-257 melanoma) | growth (M14 melanoma)
COc1cc(CNC(=O)CCCC/C=C/C(C)C)ccc1OCc1nnc(Nc2ccc([N+](=O)[O-])cc2)o1 | 54.9% | 62.1% | 57.6% | 67.6% | 33.5% | -2.56% (active) | 73% | 49% | 22.2% | 70.9% | 62% | 59.6% | 69.6% | 67.1% | 54.1% | 79.7% | 64.9% | 70.2% | 77.6% | 66.4%
CC1=NN(c2nc(SCC(=O)Nc3nc4ccc(C)cc4s3)nc(-c3ccccc3)c2C#N)C(=O)C1 | 105% | 89.4% | 96.7% | 86.4% | 100% | 85% | 91.1% | 107% | 100% | 118% | 113% | 94.7% | 101% | 106% | 94.9% | 97.2% | 103% | 90.3% | 113% | 109%
COc1ccc(-c2nc3c(c(-c4ccccc4)nn3-c3ccccc3)c(-c3ccc(N4CCOCC4)cc3)c2C#N)cc1 | 94% | 102% | 102% | 104% | 97.4% | 99.4% | 103% | 103% | 82.4% | 124% | 106% | 96.9% | 103% | 107% | 38.6% | 112% | 91.6% | 85.9% | 101% | 101%
C#Cc1cccc(Nc2ncnc3ccc(-c4cnc(N)nc4)cc23)c1 | 50% | 53.2% | -7.64% (active) | 28.4% | 37.8% | 15% | 10.5% | 35.9% | 36.3% | 52.6% | 18.9% | 53.2% | 9.03% (active) | 12.8% | -15.3% (active) | 32.7% | 26.2% | 32.4% | 80.7% | 36.8%
Cc1ccc(CNc2ccc(Cl)cc2NCc2ccc(C)c(O)c2)cc1O | 3.7% (active) | 85.7% | 17.6% | 40.5% | 2.22% (active) | -11% (active) | 12.5% | 21% | 23% | 90.2% | 23.4% | 12.3% | -3.38% (active) | -52.2% (active) | 21.2% | 28.3% | 74.2% | 25.8% | 46.2% | 25.3%
O=C(Nc1nn(-c2ccc(Cl)cc2Cl)nc1-c1ccccc1)c1ccccc1 | 97.2% | 98.6% | 99.2% | 77.3% | 107% | 86.9% | 87.2% | 94.7% | 94.3% | 99.3% | 131% | 91.9% | 80.2% | 98.3% | 111% | 107% | 56.9% | 121% | 106% | 87.1%
CN(C)C1CCN(Cc2ccc(NC(=O)c3cncc(C#Cc4cnc(N)c5ncccc45)c3)cc2C(F)(F)F)CC1 | 84.7% | 90% | 112% | 75.5% | 0.477% (active) | 66.4% | 84.9% | 72.2% | -78.9% (active) | 69.6% | 64.1% | 1.29% (active) | -63.1% (active) | 2.48% (active) | 19.4% | 81.3% | 93.9% | 59.6% | 15.5% | -73.6% (active)
O=C(c1ccc(Cl)cc1)N1CCN(c2ccnc3cc(Cl)ccc23)CC1 | 98.4% | 87.3% | 96.5% | 102% | 96.2% | 83.7% | 56.5% | 87% | 93.5% | 101% | 112% | 77.1% | 84.4% | 89.1% | 77.5% | 100% | 95.8% | 100% | 91% | 98%
